Source: PubChem (several laboratories)
Most compounds without a hit are left out; they make up all but 3.3% or so of the library.
Wnt bcat act: Wnt/beta-catenin pathway activation; Wnt/beta-catenin reporter cell assay, activator, plate reader; activation, % at 9.35 µM; 300,000 compounds, 1.2% hits; AID 743398; in the data active means activation above about 30%, passing the limit was not always enough; inconclusive means no clear call, values can overlap the other calls;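 further: 0% = neutral control wells and 100% = positive control wells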
esBAF inh: SWI/SNF esBAF complex inhibition; mouse ES cells, Bmi1-luciferase knock-in reporter, 24 h; 100% = twice the neutral-well signal; reporter increase, % at 12.5 µM; 350,000 compounds, 2% hits; AID 602393; in the data active means activation above about 40%; inconclusive means no clear call, values can overlap the other calls;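 further: 0% = median of the plate's neutral control wells and 100% = double that signal; a rise in the Bmi1 reporter signal indicates esBAF inhibition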
GAA850 FXN act: activators of GAA850 frataxin (FXN) promoter | HEK293 lucGAA850 FXN promoter luciferase reporter, 24 h; percent of 10 µM SAHA response | activation, % at 6 µM | 360,000 compounds, 0.56% hits;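 active means activation above the average of all compounds screened plus 3 SD, cutoff fixed separately per campaign, cut at about 7.5% in these data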;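 further: 0% = DMSO wells and 100% = 10 µM SAHA wells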
C2C12 statin: protects C2C12 myotubes from simvastatin toxicity; ATP luminescence, 48 h; scaled: DMSO 0, geranylgeraniol control 100; rescue of ATP level, % at 7.49 µM; 330,000 compounds, 0.78% hits; AID 602340;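 active means mean ATP rescue above about 67%, or every replicate alone reaching that limit, limit read from the data, passing the limit was not always enough; inconclusive means no clear call, values can overlap the other calls; inactive means mean under the limit and some replicate under it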;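 further: myotubes were challenged with 10 µM simvastatin during compound exposure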
MITF act: MITF TRPM1 promoter activation in melanoma cells | SK-MEL-5 TRPM1-promoter luciferase, 24 h; % of positive control, neutral wells = 0 | activation, % at 12.5 µM | 300,000 compounds, 0.75% hits;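 active means mean activation of at least 80% with every replicate also reaching 80%; inconclusive means mean reaches 80% but some replicate falls short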;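 further: 0% = neutral control wells and 100% = parthenolide positive control wells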
* hit, by the source's call; ? = inconclusive; nt = no result given.

SMILES	Wnt bcat act	esBAF inh	GAA850 FXN act	C2C12 statin	MITF act
O=[N+]([O-])c1ccccc1C=NN1CCCCCC1	8	47*	0	2	19
Cc1nc2ccc(S(=O)(=O)NCC(=O)N3CCCC(C)C3)cc2s1 (stereo not given)	nt	1	0	106*	3
COc1ccc(-c2cn3c(C)c(C(=O)NCCN4CCOCC4)sc3n2)cc1	nt	56*	2	4	nt
O=C(COC(=O)c1ccc(O)cc1O)Nc1ccc2c(c1)OCCO2	-3	83*	1	6	92*
N#Cc1ccc(Oc2ccc(/C=N/O)cn2)cc1	1	-3	-1	122*	-5
CCCCC[C@H](O)/C=C/C1C(=O)C=C[C@H]1C/C=C\CCCC(=O)OC (stereo not given in full)	-2	0	8.2*	-11	-64
COc1ccc(/C=C/C(=O)Nc2ccc3c(c2)CCC3)cc1OC	nt	47*	3	5	29
O=C(/C=C/c1cccs1)Nc1ccc([N+](=O)[O-])cc1	31*	nt	2	nt	68
O=C(COc1ccccc1Cl)Nc1ccccc1C(=O)N1CCCCC1	-1	61*	3	5	43
C[C@H]1CN([C@@H](C)CO)S(=O)(=O)c2ccc(C#Cc3ccncc3)cc2O[C@H]1CN(C)C(=O)C1CCC1	nt	8	nt	-16	nt
CC1(C)CC(=O)C(N=Nc2ccc(-c3ccccc3)cc2)=C(O)C1	0	nt	3	nt	96*
C[C@H]1CN([C@@H](C)CO)C(=O)c2cc(NC(=O)CCCN(C)C)ccc2O[C@H]1CN(C)CC1CCCCC1	nt	-3	nt	6	nt
CCCN1[C@H](C(=O)N2CCCCC2)[C@@H](CO)[C@@H]2Cn3c(cccc3=O)[C@@H]21	nt	0	nt	-6	nt
O=C(Nc1ccc(N2CCN(C(=O)c3ccccc3)CC2)c(Cl)c1)c1ccco1	nt	6	-2	122*	-4
O=c1[nH]c(C2CCN(S(=O)(=O)c3ccc4c(c3)OCCO4)CC2)nc2c1nnn2Cc1ccccc1	4	-1	1	2	-4
COc1ccc(-c2nn(-c3ccccc3)cc2CO)cc1	12	17	3	99*	51
COc1cccc(S(=O)(=O)N(C)C[C@H]2Oc3ncc(-c4cccc(C(=O)N(C)C)c4)cc3C(=O)N([C@H](C)CO)C[C@@H]2C)c1	nt	4	nt	-11	nt
O=C(C[C@@H]1C[C@@H]2c3cc(NC(=O)C4CCOCC4)ccc3O[C@@H]2[C@@H](CO)O1)NCc1ccccc1F	nt	2	nt	-5	nt
CCCCCNC(=O)c1ccc2c(=O)[nH]c3c(C(=O)NCC4CCCO4)sc(=S)n3c2c1 (stereo not given)	5	1	-1	118*	-5
C[C@@H]1CN([C@@H](C)CO)C(=O)c2cc(NC(=O)NC3CCCCC3)ccc2O[C@@H](C)CCCCO[C@@H]1CN(C)Cc1ccc(C(F)(F)F)cc1	nt	4	nt	nt	nt
CCOC(=O)Cc1csc(NC(=O)c2sc3nc4ccc(C)cc4cc3c2N)n1	nt	6	2	12	nt
O=C1CCCC/C1=C\Nc1ccc(Cl)cn1	nt	44*	5	26	69
N/C(=N\OC(=O)COc1ccc(Cl)cc1Cl)c1cccnc1	30	56*	6	3	142*
COc1ccccc1C(=O)N1CCC(C(=O)c2ccc(F)cc2)CC1	-3	-5	-1	84*	4
N#Cc1ccccc1OCC(=O)NC1CCCCC1	-1	nt	2	3	42
SMILES	Wnt bcat act	esBAF inh	GAA850 FXN act	C2C12 statin	MITF act
CC(C)CNC(=O)CN(C1CCCCC1)S(=O)(=O)c1ccccc1	-4	-4	1	102*	3
O=C(N/N=C\C=C\c1ccco1)c1cc(-c2ccc3ccccc3c2)n[nH]1	57*	nt	5	nt	57
C[C@@H]1CCCCO[C@H](CN(C)C(=O)CCCN(C)C)[C@@H](C)CN([C@H](C)CO)C(=O)c2cc(NS(C)(=O)=O)ccc2O1	nt	0	nt	9	nt
CCCn1c2c(c(O)c(C(=O)NC)c1=O)CCCC2	nt	-2	1	119*	-4
Cc1noc(C)c1NC(=O)Nc1ccc2c(c1)CC(=O)N([C@@H](C)CO)C[C@H](C)[C@@H](CN(C)C(=O)NC(C)C)O2	nt	-6	nt	-14	nt
COc1cccc(Oc2nnnn2-c2ccccc2)c1	nt	58*	4	6	nt
O=C(/C=C/c1ccco1)NC(=S)Nc1ccccn1	42*	46*	7	7	nt
